The nature of experiment [1]: Quantitative High-Throughput drug screen in 47 multiple myeloma cell lines against the NCATS MIPE library collection: Delta47_JCRB cell viability assay (AID 1918925; also: nearly all actives have a fitted effect of over 45% in size). A digest of the protocol:
(§1)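 Relative luminescence from CellTiter-Glo served as the viability signal, referenced to DMSO-treated (100%) and cell-free medium (0%) controls. Treatment lasted 48 hours at 37C with 500 cells per well.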

The nature of experiment [2]: Quantitative High-Throughput drug screen in 47 multiple myeloma cell lines against the NCATS MIPE library collection: EJM_DSMZ cell viability assay (AID 1918926; also: nearly all actives have a fitted effect of over 30% in size). The essentials:
as §1

Experiment [3] can be described thus: Quantitative High-Throughput drug screen in 47 multiple myeloma cell lines against the NCATS MIPE library collection: AMO1_DSMZ cell viability assay (AID 1918927; also: nearly all actives have a fitted effect of over 30% in size). A digest of the protocol: as §1
A short description of experiment [4]: Quantitative High-Throughput drug screen in 47 multiple myeloma cell lines against the NCATS MIPE library collection: Karpas417_ECACC cell viability assay (AID 1918961). The following applies: Karpas417 myeloma viability, CellTiter-Glo ATP luminescence, 48 h; viability (% of DMSO): at 45.8 µM (top of the series). A digest of the protocol: (§2)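 Viability readout: CellTiter-Glo luminescence following 5 min room-temperature incubation with reagent. Prior exposure: 48 h, 37C, humidified 5% CO2, 500 cells per well.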
On the technique in general: Cellular ATP, detected with luciferase, serves as a proxy for viable cell number.

The nature of experiment [5]: Quantitative High-Throughput drug screen in 47 multiple myeloma cell lines against the NCATS MIPE library collection: JIM3_ECACC cell viability assay (AID 1918963; also: nearly all actives have a fitted effect of over 35% in size). A digest of the protocol:
(§3)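 We plated 500 myeloma cells per well, pinned in MIPE 4.0 compounds, and incubated for 48 hours at 37C. ATP was then quantified with CellTiter-Glo, with DMSO and media-only wells defining 100% and 0%.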

The nature of experiment [6]: Quantitative High-Throughput drug screen in 47 multiple myeloma cell lines against the NCATS MIPE library collection: INA6_PLB cell viability assay (AID 1918965; also: nearly all actives have a fitted effect of over 55% in size). The essentials:
as §2

Experiment [7] can be described thus: Quantitative High-Throughput drug screen in 47 multiple myeloma cell lines against the NCATS MIPE library collection: H1112_PLB cell viability assay (AID 1918967; also: nearly all actives have a fitted effect of over 30% in size). A digest of the protocol: as §1
The nature of experiment [8]: Quantitative High-Throughput drug screen in 47 multiple myeloma cell lines against the NCATS MIPE library collection: Karpas25_ECACC cell viability assay (AID 1918968; also: nearly all actives have a fitted effect of over 35% in size). The essentials:
as §1

Experiment [9] can be described thus: Quantitative High-Throughput drug screen in 47 multiple myeloma cell lines against the NCATS MIPE library collection: KMS12BM_JCRB cell viability assay (AID 1918971). Also: nearly all actives have a fitted effect of over 35% in size. The essentials: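 CellTiter-Glo luminescence (ATP) after 48 h compound exposure, 37C/5% CO2; 500 cells/well; MIPE 4.0 approved/investigational drugs pinned in; DMSO = 100%, media only = 0% viability.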

Experiment [10] in a line: Quantitative High-Throughput drug screen in 47 multiple myeloma cell lines against the NCATS MIPE library collection: KMS21BM_JCRB cell viability assay (AID 1918974). The following applies: ATP luminescence, 48 h; viability: at 45.8 µM (top of the series) unless noted. A digest of the protocol: as §1
Experiment [11] is described as follows: Quantitative High-Throughput drug screen in 47 multiple myeloma cell lines against the NCATS MIPE library collection: ARP1_JJKsccF8 cell viability assay (AID 1918928; also: nearly all actives have a fitted effect of over 40% in size). The essentials: (§4)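 500 cells/well; MIPE 4.0 library pinned in; 48 h, 37 °C, 5% CO2; CellTiter-Glo ATP luminescence. Controls: DMSO = 100% viability, medium only = 0%.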
The nature of experiment [12]: Quantitative High-Throughput drug screen in 47 multiple myeloma cell lines against the NCATS MIPE library collection: Karpas620_DSMZ cell viability assay (AID 1918959). Also: nearly all actives have a fitted effect of over 30% in size. The essentials: as §3
The nature of experiment [13]: Quantitative High-Throughput drug screen in 47 multiple myeloma cell lines against the NCATS MIPE library collection: KMM1_JCRB cell viability assay (AID 1918960). Also: nearly all actives have a fitted effect of over 30% in size. The essentials:
as §4

Experiment [14] in a line: Quantitative High-Throughput drug screen in 47 multiple myeloma cell lines against the NCATS MIPE library collection: KHM11_PLB cell viability assay (AID 1918962). Also: nearly all actives have a fitted effect of over 35% in size. A digest of the protocol:
as §3

The nature of experiment [15]: Quantitative High-Throughput drug screen in 47 multiple myeloma cell lines against the NCATS MIPE library collection: JIM1_ECACC cell viability assay (AID 1918964). A digest of the protocol: as §1
A short description of experiment [16]: Quantitative High-Throughput drug screen in 47 multiple myeloma cell lines against the NCATS MIPE library collection: JJN3_DSMZ cell viability assay (AID 1918966; also: nearly all actives have a fitted effect of over 50% in size). A digest of the protocol: as §1
Experiment [17] in a line: Quantitative High-Throughput drug screen in 47 multiple myeloma cell lines against the NCATS MIPE library collection: KMS12PE_JCRB cell viability assay (AID 1918972). Also: nearly all actives have a fitted effect of over 30% in size. A digest of the protocol:
as §2

Experiment [18] is described as follows: Quantitative High-Throughput drug screen in 47 multiple myeloma cell lines against the NCATS MIPE library collection: KMS20_JCRB cell viability assay (AID 1918973). Also: nearly all actives have a fitted effect of over 45% in size. The essentials: as §1
A short description of experiment [19]: Quantitative High-Throughput drug screen in 47 multiple myeloma cell lines against the NCATS MIPE library collection: KMS27_JCRB cell viability assay (AID 1918970). Also: nearly all actives have a fitted effect of over 30% in size. The essentials:
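Each line is seeded at 500 cells per well and treated with library compounds for 48 hours under 37 °C, 5% CO2. CellTiter-Glo is then added for 5 min at room temperature before median relative luminescence is recorded.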

Experiment [20] in a line: Quantitative High-Throughput drug screen in 47 multiple myeloma cell lines against the NCATS MIPE library collection: ARD_JJKsccE7 cell viability assay (AID 1918929). A digest of the protocol: as §1

Six compounds from PubChem BioAssay (NCATS) can be followed below.

Results filed as inconclusive are left out. Values without a mark were called inactive. The source made the active and inactive calls. Calls follow the shape of the dose curve; as a rule, active = well fitted curve in the direction sought with a large enough effect; inconclusive = small, poorly fitted or top-dose-only effect, or another doubt; inactive = no such curve, though single readings can be large; an effect the other way counts as inactive or inconclusive.
Potency is read from the fitted curve at half-maximal effect.

In the case of `Cc1ccc2nc(NC(=O)CSc3nc4c(c(=O)n3-c3ccccc3)SCC4)sc2c1`, the Potency was 18.7 µM (active) in experiment [1]; 6.62 µM (active) in [2]; 9.35 µM (active) in [3]; 23.5 µM (active) in experiment [4]; 18.7 µM (active) in [5]; 8.33 µM (active) in experiment [6]. Further, the Potency in [7] was 11.8 µM (active); in [8] it was 5.26 µM (active); in experiment [9], 9.35 µM (active); in experiment [10] it was 11.8 µM (active).

Regarding `COc1cc2c(Oc3ccc(-c4cnc(Nc5ccc(F)cc5)n(C)c4=O)cc3F)ccnc2cc1OCCCN1CCOCC1`, the Potency is 0.935 µM (active) in experiment [1]; 18.7 µM (active) in experiment [2]; 8.33 µM (active) in experiment [11]; 2.96 µM (active) in [12]; 1.87 µM (active) in experiment [13]; 8.33 µM (active) in experiment [14]. For the same compound, the Potency in [15] was 1.18 µM (active); in experiment [6], 14.8 µM (active); in experiment [16] it was 11.8 µM (active); in [8] it was 1.87 µM (active); in experiment [9], 20.9 µM (active); in [17], 1.87 µM (active). In addition, in experiment [18], the Potency was 2.96 µM (active).

For the compound `COc1cc(C(C)C)c2c(c1)S(=O)(=O)N(COc1cc(=O)n3cccc(OCCN4CCCCC4)c3n1)C2=O`, the Potency in experiment [1] is 16.6 µM (active); in experiment [2], 18.7 µM (active); in experiment [3], 13.2 µM (active); in [12], 20.9 µM (active); in experiment [13] it was 26.4 µM (active); in [15] it was 18.7 µM (active). Further, the Potency is 13.2 µM (active) in experiment [6]; 14.8 µM (active) in experiment [7]; 13.2 µM (active) in [8]; 18.7 µM (active) in experiment [19]; 23.5 µM (active) in experiment [17]; 18.7 µM (active) in experiment [10].

`COc1cc(=C2C=c3ccccc3=N2)[nH]c1=Cc1[nH]c(C)cc1C`: the Potency is 1.87 µM (active) in [1]; 6.62 µM (active) in [2]; 1.05 µM (active) in [11]; 7.43 µM (active) in [12]; 16.6 µM (active) in [4]; 0.418 µM (active) in [14]. Further, the Potency is 2.35 µM (active) in [5]; 1.18 µM (active) in [6]; 1.87 µM (active) in [16]; 5.9 µM (active) in experiment [7]; 0.743 µM (active) in experiment [8]; 16.6 µM (active) in experiment [19]. For the same compound, the Potency is 1.66 µM (active) in [9] and 20.9 µM (active) in experiment [17].

For `N#CCNC(=O)c1ccc(-c2ccnc(Nc3ccc(N4CCOCC4)cc3)n2)cc1`, the Potency in experiment [1] is 9.35 µM (active); in experiment [2] it was 11.8 µM (active); in experiment [11] it was 16.6 µM (active); in [14], 4.69 µM (active); in experiment [6], 1.32 µM (active); in experiment [16] it was 13.2 µM (active). Also, the Potency in [7] was 18.7 µM (active); in experiment [8], 9.35 µM (active); in experiment [9] it was 14.8 µM (active); in [17], 5.26 µM (active). Further, the Potency result in experiment [12] and in [13] was “inactive” throughout.

Take `CN1CCC(CNc2ccc3ncc(-c4cccc(OC(F)(F)F)c4)n3n2)CC1`: the Potency was 4.69 µM (active) in experiment [1]; 26.4 µM (active) in experiment [2]; 13.2 µM (active) in [11]; 11.8 µM (active) in [20]; 10.5 µM (active) in [12]; 16.6 µM (active) in [13]. Besides, the Potency in experiment [4] was 10.5 µM (active); in [14] it was 6.62 µM (active); in [5], 9.35 µM (active); in experiment [6], 4.69 µM (active); in [7], 8.33 µM (active); in [8] it was 7.43 µM (active). Moreover, the Potency in [19] was 14.8 µM (active); in [9] it was 20.9 µM (active); in [17], 7.43 µM (active); in [18], 3.32 µM (active); in [10] it was 9.35 µM (active).
